This note sets out measurements from PubChem BioAssay AID431 (Sanford-Burnham Center for Chemical Genomics, 2006).

Out of some 63,000 compounds screened, about 1,100 (1.7%) were called active. The sample as a whole holds a higher share of actives than the screen did. Results with a measured potency or affinity are listed apart. A number with no mark means an inactive call.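 How the source made its calls: active means compounds whose percent cytotoxicity in the single-dose primary screen, scaled between solvent and toxic-drug controls, exceeds 50; inactive means the rest.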

The assay can be described thus: viability loss of HPDE-C7K cells – cell-based, fluorescence, HTS, primary screen (AID 431).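 Further: 0% = DMSO solvent wells and 100% = doxorubicin-treated wells.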 Conditions: HPDE-C7K KRASV12 cells, Alamar Blue viability, 48 h; at 10 µM; hits give high values. On the technique in general: The colour change of resazurin is a common sign of viable cells or microbes.
With `Nc1nc(NC(=O)c2ccco2)nn1-c1ccccc1`, the cytotoxicity was 4.5%.

With `C=C(C)c1ccc(C(C)(C)NC(=O)NCc2ccco2)cc1`, the cytotoxicity is 8.8%.

As for `Cc1ccc(N2CCN(c3ccc(C)cc3)C2c2ccncc2)cc1`, the cytotoxicity is -25.3%.

Consider `Cc1sc2nc(SCC(=O)NCc3ccco3)n(-c3ccccc3)c(=O)c2c1C`, for which the cytotoxicity is 7.2%.

As to `CCc1nnc(NC=C2C(=O)OC(C)(C)OC2=O)s1`, the cytotoxicity was -7.7%.

Consider `CC1(C)C(=O)Nc2ccccc2N1C(=O)CN1C(=O)c2ccccc2C1=O`, for which the cytotoxicity was -3.5%.

For `COc1cccc(Nc2nc(-c3sc(N)nc3C)cs2)c1`, the cytotoxicity is 60.7% (active).

`COc1ccc(OC)c(Nc2cc(C(=O)NCCCN3CCOCC3)c3ccccc3n2)c1`: the cytotoxicity was 1.8%.

On to `CN(Cc1ccccc1)C(=O)CCCn1c(=O)[nH]c2cc(Cl)ccc2c1=O`, for which the cytotoxicity was -8.5%.

For `CCCSc1nnc(NC(=O)Nc2ccccc2)s1`, the cytotoxicity is -9.2%.

`COc1ccc(S(=O)(=O)n2nc(OC(=O)c3c(-c4ccccc4Cl)noc3C)cc2N)cc1`: the cytotoxicity was 51.1% (active).

With `Cc1ccc(SC/C(O)=C(\C#N)c2nc3ccccc3s2)cc1`, the cytotoxicity was 79.7% (active).

Turning to `COc1ccc(OC)c(C2C=C(c3ccc(C)c(C)c3)Nc3nnnn32)c1` (stereo unspecified), the cytotoxicity is 6%.

Consider `Cc1csc2nc3ccccc3c(=O)n12`, for which the cytotoxicity is 2.6%.

In the case of `CCCCOc1ccc(C(=O)N2CCC(C)CC2)cc1`, the cytotoxicity is -4.4%.

In the case of `CN(C)c1ccc(-c2nn3c(-c4ccc(Cl)cc4)nnc3s2)cc1`, the cytotoxicity was -7.1%.

Consider `Cc1nn(-c2cccc(C(F)(F)F)c2)c(Cl)c1/C=N/n1cnnc1`, for which the cytotoxicity is 3.5%.

Turning to `CCn1c2ccccc2c2cc(CN3CCN(C(=O)c4ccco4)CC3)ccc21`, the cytotoxicity is -16%.

With `CCCCCn1c(CN2CCCCC2CC)nc2c1c(=O)n(C)c(=O)n2C` (stereo unspecified), the cytotoxicity is 8.3%.

On to `CC(=O)Nc1cc(C(F)(F)F)ccc1N1CCOCC1`, for which the cytotoxicity was -2.7%.

On to `COc1cc(Br)cc(/C=N/c2ncn[nH]2)c1O`, for which the cytotoxicity is 85.2% (active).

On to `O=C(Nc1cnn(Cc2ccc(Cl)cc2)c1)c1cnccn1`, for which the cytotoxicity was -2.7%.

`COc1ccc(C2C(C#N)=C(N)Oc3cc(O)ccc32)cc1OC` (stereo unspecified): the cytotoxicity was -2.6%.

In the case of `O=C(COc1ncnc2ccc(Br)cc12)Nc1ccc(N2CCOCC2)cc1`, the cytotoxicity is -7.7%.

Consider `COC(=O)CSc1ncnc2c1sc1nc(-c3ccco3)c3c(c12)CC(C)(C)OC3`, for which the cytotoxicity is 15.4%.

For `Cc1ccc2nc(N3CCN(C(=O)c4cccs4)CC3)c(C#N)cc2c1`, the cytotoxicity was 2%.

With `O=c1oc(-c2cc3ccccc3o2)nc2sc3c(c12)CCCC3`, the cytotoxicity was 57.9% (active).

Regarding `CSc1nc2cc(Cl)ccc2s1`, the cytotoxicity was -3.5%.

On to `O=S(=O)(NCCO)c1cccc2cccnc12`, for which the cytotoxicity is -9.3%.

Consider `Cc1nn(C)c(C)c1S(=O)(=O)N1CCCC(C(=O)NC2CCCCC2)C1` (stereo unspecified), for which the cytotoxicity was -4.9%.

In the case of `O=C(CCCN1CCOCC1)c1ccc2c(c1)OCCO2`, the cytotoxicity is -11.1%.

For the compound `O=C(O)CSc1nnc(-c2ccccc2)o1`, the cytotoxicity was 19.6%.

Turning to `Cc1csc(NC(=O)CSc2ncnc3c2cnn3-c2ccccc2Cl)n1`, the cytotoxicity was 31.8%.

For the compound `O=C(O)Cn1cccc1C(=O)c1ccccc1`, the cytotoxicity is -0.1%.

With `Cc1ccc(-c2nc(-c3ccccc3)no2)c(Cl)c1`, the cytotoxicity is -2.7%.

On to `O=C(NCc1ccc2c(c1)OCO2)c1cccc(Cl)c1`, for which the cytotoxicity is 3.6%.

On to `O=C1C(=C(O)c2ccccc2)C(=O)c2ccccc21`, for which the cytotoxicity is 2%.

With `COc1cccc(N(CC(=O)NC(C)(C)C)C(=O)C2CSC(=O)C2)c1` (stereo unspecified), the cytotoxicity is -24.1%.

Consider `COc1ccc(-c2[nH]c(-c3ccc(F)cc3)nc2SCC(=O)NCc2ccco2)cc1OC`, for which the cytotoxicity was 6.3%.

`CCOc1ccc(-n2cnnn2)cc1S(=O)(=O)NCc1ccccc1`: the cytotoxicity was 4.1%.

On to `COc1ccc(OC)c(-n2cnc3cc(C(=O)O)ccc32)c1`, for which the cytotoxicity was -15.9%.

For `CCc1c(C)nc(Nc2nc(C)c3cc(OC)ccc3n2)[nH]c1=O`, the cytotoxicity is 49.1%.

As to `N#Cc1nc(-c2ccc(OCc3ccccc3)cc2)oc1NCc1cccnc1`, the cytotoxicity was 12.7%.

As for `Cc1occc1-c1nc(-c2ccncc2)no1`, the cytotoxicity is -13.6%.

Consider `Cc1ccc(C(=O)/C=C/Nc2cccc(O)c2)cc1`, for which the cytotoxicity was 60.9% (active).

As to `N=c1c2c(-c3ccccc3)c(-c3ccccc3)oc2ncn1CCN1CCOCC1`, the cytotoxicity was 33.6%.

In the case of `COc1ccc(C(C(O)C(=O)c2c[nH]c3ccccc23)N2CCN(c3ccc(OC)cc3)CC2)cc1` (stereo unspecified), the cytotoxicity is 50.4% (active).

On to `C=CCn1c2ccccc2c2nnc(SCN3C(=O)c4ccccc4C3=O)nc21`, for which the cytotoxicity was 7.6%.

Take `COc1ccc(CN(C(=O)CSc2nnc(-c3ccccc3F)o2)c2ccc(F)cc2)cc1`: the cytotoxicity is 16.8%.

With `Nc1ccc(-c2nc3ccccc3[nH]2)cc1`, the cytotoxicity was -4.1%.

In the case of `CC1(C)Cc2c(C#N)c(N3CCOCC3)nc(Cc3ccccc3)c2CO1`, the cytotoxicity is 40%.

As to `CCC(C)OC(=O)c1[nH]c2c(c1C)C(=O)CC(c1ccc(N(C)C)cc1)C2` (stereo unspecified), the cytotoxicity was 4.6%.

Consider `CSCc1nnc(NC(=O)c2ccc(S(=O)(=O)N(CC(C)C)CC(C)C)cc2)o1`, for which the cytotoxicity is 57.2% (active).

On to `CC[C@@H](C)[C@H](NC(=O)OC(C)(C)C)c1nnc(S(=O)(=O)Cc2cc(C)ccc2C)o1`, for which the cytotoxicity was 46.9%.

Turning to `CCOC(=O)c1[nH]c(C)c(C(=O)Nc2ccc(F)cc2)c1C`, the cytotoxicity was -5.4%.

For `Cc1cc(C)c2c(c1)cc(C)c1nnc(SCC(=O)Nc3cc(C)on3)n12`, the cytotoxicity was 22.6%.

Consider `CC(CC(=O)O)CC1=NS(=O)(=O)c2ccccc2N1` (stereo unspecified), for which the cytotoxicity was -8.6%.

Take `COc1ccc(C2C3=C(Nc4ncnn42)c2ccccc2CC3)cc1OC` (stereo unspecified): the cytotoxicity was 50.3% (active).

Turning to `CCOC(=O)C1CCCN(C(=O)c2cc3c(C)nc4ccccc4c3o2)C1` (stereo unspecified), the cytotoxicity is -14.6%.

On to `O=C1NCCN1C(=O)C12CC3CC(CC(C3)C1)C2`, for which the cytotoxicity is -2.7%.

With `Cc1ccc(O)c(Sc2cc(C)ccc2O)c1`, the cytotoxicity was 65.2% (active).

As for `CCNS(=O)(=O)c1ccc(OCCNS(C)(=O)=O)cc1`, the cytotoxicity was -2.5%.

For `Cc1nn2c(N3CCN(C(=O)c4ccco4)CC3)cc(C(C)(C)C)nc2c1-c1ccccc1`, the cytotoxicity is 70.2% (active).

In the case of `COc1ccc(-c2ccc(SCC(=O)N3CCOCC3)nn2)cc1`, the cytotoxicity was -3.5%.

Consider `CCOC(=O)c1c(C)[nH]c(C(=O)OCC(=O)N2CCc3ccccc32)c1C`, for which the cytotoxicity is -21.3%.

Take `OCC(CO)(CO)N=Cc1c(O)ccc2ccccc12`: the cytotoxicity was 68% (active).
